Structures are written as SMILES. Compounds without any hit were thinned out: in the full panel of roughly 79,000, 15% have a hit. Active and inactive are the calls of the source. No stated cut-off is given here; in the data, active means growth inhibition above about 70%; inactive means the rest.

The experiment is described as follows: NCI Yeast Anticancer Drug Screen. Data for the mlh1 rad18 strain (AID 175). To be noted: S. cerevisiae mlh1 rad18 strain growth inhibition; at 50.0 µM; active compounds read high. As to the method:
Growth inhibition of yeast strains with defined genetic alterations is measured as a screen for potential anti-cancer activity. Selected strains with alterations in DNA damage repair or cell cycle control were exposed to compounds and growth inhibition was measured relative to vehicle treated controls. The strain used in this assay is mlh1 rad18
As to `S=C(NCCS)Nc1ccccc1`, the growth inhibition was 13.3% (inactive).
The result for `NC(=S)c1ccc(N=Cc2ccccn2)cc1` reads -8% (inactive).
The result for `Clc1ccc(-c2cc(-c3ccc(Cl)cc3)n(-c3ccccc3)n2)cc1` reads -9.2% (inactive); that for `CC(=O)Nc1cc(=O)[nH]c2c1CCC2`, -4.7% (inactive); that for `C=CCOC1OC(CS(=O)(=O)O)C(OC(C)=O)C(OC(C)=O)C1OC(C)=O` (stereo not given), 15.9% (inactive).
For `Nc1ccc(C2=Nc3ccccc3SC(c3ccccc3O)C2)cc1` (stereo not given) the value was 6% (inactive); for `COc1cc(Nc2cnc3ccc(C(F)(F)F)cc3n2)cc(OC)c1OC`, -3.5% (inactive).
With `COc1ccc(-c2c3c(nc4nc(SC)nc(SC)c24)CCCC3)cc1OC`, the growth inhibition is 6.8% (inactive).
Turning to `Nc1ccc(Nc2c3ccccc3nc3ccccc23)cc1`, the growth inhibition is 69.3% (inactive).
Take `O=C(O)CCc1nc2c(n1Cc1ccccc1)C(=O)c1ccccc1C2=O`: the growth inhibition was 13% (inactive).
For `O=[N+]([O-])c1ccc(N/N=C(\Cc2ccccc2)c2ccccc2)c([N+](=O)[O-])c1` the value was 2.3% (inactive); for `CN1CCCCC1C[CH2][Sn]([c]1ccccc1)([c]1ccccc1)[c]1ccccc1` (stereo not given), 99.5% (active); for `O=[N+]([O-])c1ccccc1SCl`, 6.7% (inactive).
For `O=C(O)CSCc1ccccc1Cl` the value was -11.1% (inactive); for `CCCCCCCNC(=O)C(Cl)Cl`, 7.4% (inactive).
For `CO/C(=N\N=C\c1cc(OC)ccc1OC)c1ccncc1` the value was -11.2% (inactive); for `CN(C)CCCn1cnc2cc(Cl)c(Cl)cc21`, -0.15% (inactive).
Consider `N[C@@H]1CCCC[C@H]1O`, for which the growth inhibition was -16.1% (inactive).
The result for `CC(C)([NH-])C[NH-].[Cl][Pt+2][Cl]` reads 5.1% (inactive); that for `CC(C)C1OC2(C)OC(=N)C1(C#N)C(C#N)(C#N)C2C` (stereo not given), -13.8% (inactive).
The result for `Cc1ccccc1C1=CCCCCC1` reads -9.8% (inactive); that for `c1ccc2c(c1)N=C(NNC1=Nc3ccccc3SC1)CS2`, 0.65% (inactive).
Turning to `C=CC12COC(=O)CC1CCC(=O)C2` (stereo not given), the growth inhibition is -5.4% (inactive).
The result for `CCC(C#N)NC(=O)NC(C#N)CC` (stereo not given) reads -42.1% (inactive).
For `COC(=O)C(N)CO` (stereo not given) the value was -26.1% (inactive); for `CC1C2(c3ccccc3)C(C(=O)c3ccccc3)NC(c3ccccc3)C12c1ccccc1` (stereo not given), 34.6% (inactive).
For `COc1ccc(N=Nc2ccc(OC)cc2C)c(C)c1` the value was 7.15% (inactive); for `CC1=C(C(=O)CC(=O)C(=O)Nc2cccc(Cl)c2C)Sc2ccccc2N1`, -10.6% (inactive).
In the case of `CCc1cccc(CC)c1N1C(=O)C(=O)C(C(C)=O)C1=O` (stereo not given), the growth inhibition was 8.45% (inactive).
For `Cc1nn(CCO)c2nc(N)nc(N)c12` the value was -3.2% (inactive); for `C=CCn1c(=S)sc2c(=O)[nH]cnc21`, 11.4% (inactive).
Regarding `O=C(OCC1OC(OCc2ccccc2)C(OC(=O)c2ccccc2)C1OC(=O)c1ccccc1)c1ccccc1` (stereo not given), the growth inhibition is -24.1% (inactive).
On to `CCC(O)(c1ccccc1)C(O)c1ccccc1` (stereo not given), for which the growth inhibition was -15.8% (inactive).
As to `O=C1/C(=C/c2ccc(O)c(CN3CCCCC3)c2)CCC/C1=C\c1ccc(O)c(CN2CCCCC2)c1`, the growth inhibition was 19.4% (inactive).
`C=C(C)S(=O)(=O)c1ccc(C)cc1`: the growth inhibition is 11.8% (inactive).
The result for `O=C(CCc1ccc(O)c(O)c1)NCCc1cc(O)cc(OCc2ccccc2)c1` reads -73.5% (inactive).
The result for `Cc1ccc(S(=O)(=O)N2CCSCCSCCSCCSCC2)cc1` reads -39.1% (inactive).
For `O=C(c1ccccc1)c1cccc2cccc(C(=O)c3ccccc3)c12` the value was -27.6% (inactive).
Turning to `O=[N+]([O-])c1cc(Cl)cc2c1-c1c(Cl)cc(Cl)cc1C2`, the growth inhibition is 4.05% (inactive).
The result for `N#Cc1c(-c2ccccc2)ssc1=S` reads 12.6% (inactive).

Source of the values: PubChem BioAssay (NCI).
